According to PubChem BioAssay AID1159580 (chemical genetic matrix, 2015):
Values joined by “and” are separate entries in the source; they are usually repeats but may differ in a detail not shown here. Identical values can stand only once. In all, about 5,500 compounds went through this assay and about 2,000 (36%) were called active. Roughly 18% stayed inconclusive and do not appear here. Cut-off read from the data, not from the text of the source: active = normalized growth mostly below about 0.91 (no sharp cut-off); inconclusive = no clear call, values can overlap the other calls; inactive = mostly above about 0.92. The list shows a part of the results.

Test: chemical genetic growth profiling, strain panel (AID 1159580);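 note: tested at 20 µM; growth read once vehicle control cultures reached saturation at 30 °C; 1 = growth at the plate median or of vehicle wells; lower values mean less growth of the strain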
Settings: growth OD

Measured: normalized growth

CN(C)CCC(c1ccccc1)c1ccccn1 (centres undefined)
inactive: S. cerevisiae deletion strains, locus YJR066W, strain TOR1, hits give low values 0.93 | S. cerevisiae deletion strains, locus YJR075W, strain HOC1, hits give low values 1.01 and 0.951 | S. cerevisiae deletion strains, locus YKL009W, strain mrt4, hits give low values 1.03 | S. cerevisiae deletion strains, locus YKL068W, hits give low values 1 | S. cerevisiae deletion strains, locus YKL085W, strain MDH1 (second series), hits give low values 1.01 | S. cerevisiae deletion strains, locus YKL085W, strain MDH1, hits give low values 1.01 | S. cerevisiae deletion strains, locus YKL160W, strain elf1, hits give low values 1.01 | S. cerevisiae deletion strains, locus YKL190W, strain CNB1, hits give low values 1.01 | S. cerevisiae deletion strains, locus YKR001C, strain vps1, hits give low values 1 | S. cerevisiae deletion strains, locus YKR026C, strain gcn3, hits give low values 1.03 | S. cerevisiae deletion strains, locus YKR091W, strain srl3, hits give low values 1 | S. cerevisiae deletion strains, locus YLL001W, strain dnm1, hits give low values 1.02 | S. cerevisiae deletion strains, locus YLL026W, hits give low values 1.02 | S. cerevisiae deletion strains, locus YLL041C, strain sdh2, hits give low values 1.02 | S. cerevisiae deletion strains, locus YLR027C, strain aat2, hits give low values 1.01 | S. cerevisiae deletion strains, locus YLR039C, strain RIC1, hits give low values 1.05 | S. cerevisiae deletion strains, locus YLR058C, strain SHM2, hits give low values 1 | S. cerevisiae deletion strains, locus YLR102C, strain apc9, hits give low values 1 | S. cerevisiae deletion strains, locus YLR113W, strain HOG1, hits give low values 0.981 | S. cerevisiae deletion strains, locus YLR221C, strain rsa3, hits give low values 1.01 | S. cerevisiae deletion strains, locus YLR258W, strain gsy2, hits give low values 1.01 | S. cerevisiae deletion strains, locus YLR262C, strain YPT6 (second series), hits give low values 1.03 | S. cerevisiae deletion strains, locus YLR262C, strain YPT6, hits give low values 1.01 | S. cerevisiae deletion strains, locus YLR268W, strain sec22, hits give low values 1.04 | S. cerevisiae deletion strains, locus YLR320W, strain mms22, hits give low values 1.01 | S. cerevisiae deletion strains, locus YLR330W, strain CHS5, hits give low values 1.01 | S. cerevisiae deletion strains, locus YLR342W, strain FKS1 (second series), hits give low values 1.03 | S. cerevisiae deletion strains, locus YLR342W, strain FKS1, hits give low values 1.01 | S. cerevisiae deletion strains, locus YLR357W, strain rsc2, hits give low values 1.02 | S. cerevisiae deletion strains, locus YLR370C, strain arc18, hits give low values 1.02 | S. cerevisiae deletion strains, locus YLR371W, strain rom2, hits give low values 1.01 | S. cerevisiae deletion strains, locus YLR384C, strain iki3, hits give low values 1.01 | S. cerevisiae deletion strains, locus YLR418C, strain cdc73, hits give low values 0.995 | S. cerevisiae deletion strains, locus YML016C, strain PPZ1, hits give low values 1 | S. cerevisiae deletion strains, locus YML032C, strain rad52, hits give low values 1.01 | S. cerevisiae deletion strains, locus YML120C, strain ndi1, hits give low values 1.01 | S. cerevisiae deletion strains, locus YML124C, strain tub3, hits give low values 1 | S. cerevisiae deletion strains, locus YMR058W, strain fet3, hits give low values 1.02 | S. cerevisiae deletion strains, locus YMR078C, strain ctf18, hits give low values 1.01 | S. cerevisiae deletion strains, locus YMR125W, strain sto1, hits give low values 1.01 | S. cerevisiae deletion strains, locus YMR129W, hits give low values 1.01 | S. cerevisiae deletion strains, locus YMR205C, strain PFK2, hits give low values 1.01 | S. cerevisiae deletion strains, locus YMR223W, strain ubp8, hits give low values 0.983 | S. cerevisiae deletion strains, locus YMR231W, strain pep5, hits give low values 1.02 | S. cerevisiae deletion strains, locus YMR263W, strain SAP30, hits give low values 1 and 0.998 | S. cerevisiae deletion strains, locus YMR307W, strain GAS1, hits give low values 1.03 and 0.977 | S. cerevisiae deletion strains, locus YNL067W, strain RPL9B, hits give low values 0.996 | S. cerevisiae deletion strains, locus YNL071W, strain lat1, hits give low values 1.01 | S. cerevisiae deletion strains, locus YNL128W, strain TEP1, hits give low values 1.02 | S. cerevisiae deletion strains, locus YNL175C, strain NOP13, hits give low values 1.01 | S. cerevisiae deletion strains, locus YNL183C, strain NPR1, hits give low values 0.939 | S. cerevisiae deletion strains, locus YNL197C, strain WHI3, hits give low values 1.01 | S. cerevisiae deletion strains, locus YNL209W, strain ssb2, hits give low values 1.02 | S. cerevisiae deletion strains, locus YNL224C, strain SQS1, hits give low values 1 | S. cerevisiae deletion strains, locus YNL233W, strain BNI4, hits give low values 1 | S. cerevisiae deletion strains, locus YNL248C, strain rpa49, hits give low values 1 | S. cerevisiae deletion strains, locus YNL250W, strain rad50, hits give low values 0.997 | S. cerevisiae deletion strains, locus YNL271C, strain bni1, hits give low values 0.993 | S. cerevisiae deletion strains, locus YNL298W, strain CLA4, hits give low values 1.01 | S. cerevisiae deletion strains, locus YNL307C, strain MCK1, hits give low values 1.01 | S. cerevisiae deletion strains, locus YNL322C, strain KRE1 (second series), hits give low values 1.01 | S. cerevisiae deletion strains, locus YNR049C, strain mso1, hits give low values 1.02 | S. cerevisiae deletion strains, locus YNR052C, strain pop2, hits give low values 1.01 | S. cerevisiae deletion strains, locus YOL006C, strain TOP1, hits give low values 0.993 | S. cerevisiae deletion strains, locus YOL012C, strain htz1 2.13 | S. cerevisiae deletion strains, locus YOL147C, strain pex11, hits give low values 1 | S. cerevisiae deletion strains, locus YOR001W, strain rrp6, hits give low values 0.988 | S. cerevisiae deletion strains, locus YOR061W, strain CKA2, hits give low values 1 | S. cerevisiae deletion strains, locus YOR069W, strain VPS5, hits give low values 1.01 | S. cerevisiae deletion strains, locus YOR070C, strain gyp1, hits give low values 1.01 | S. cerevisiae deletion strains, locus YOR080W, strain dia2, hits give low values 1.01 | S. cerevisiae deletion strains, locus YOR083W, strain WHI5 (second series), hits give low values 1.03 | S. cerevisiae deletion strains, locus YOR083W, strain WHI5, hits give low values 1.01 | S. cerevisiae deletion strains, locus YOR106W, strain vam3, hits give low values 1 | S. cerevisiae deletion strains, locus YOR136W, strain idh2, hits give low values 0.99 | S. cerevisiae deletion strains, locus YOR144C, strain elg1, hits give low values 0.995 | S. cerevisiae deletion strains, locus YOR184W, strain ser1, hits give low values 1.01 | S. cerevisiae deletion strains, locus YOR231W, strain MKK1, hits give low values 0.981 | S. cerevisiae deletion strains, locus YOR265W, strain rbl2, hits give low values 1 | S. cerevisiae deletion strains, locus YOR270C, strain vph1, hits give low values 0.997 | S. cerevisiae deletion strains, locus YOR290C, strain snf2, hits give low values 1.04 | S. cerevisiae deletion strains, locus YOR316C, strain cot1, hits give low values 1 | S. cerevisiae deletion strains, locus YPL051W, strain arl3, hits give low values 1.01 | S. cerevisiae deletion strains, locus YPL055C, strain LGE1, hits give low values 0.985 | S. cerevisiae deletion strains, locus YPL078C, strain atp4, hits give low values 1.01 | S. cerevisiae deletion strains, locus YPL106C, strain sse1, hits give low values 1 | S. cerevisiae deletion strains, locus YPL240C, strain hsp82, hits give low values 0.989 | S. cerevisiae deletion strains, locus YPL256C, strain CLN2, hits give low values 0.928 | S. cerevisiae deletion strains, locus YPR119W, strain clb2, hits give low values 1 | S. cerevisiae deletion strains, locus YPR141C, strain kar3, hits give low values 0.994 | S. cerevisiae deletion strains, locus YPR163C, strain tif3, hits give low values 1.01 | S. cerevisiae deletion strains, locus YPR167C, strain met16, hits give low values 0.999 | S. cerevisiae deletion strains, strain wtn01, hits give low values 1 | S. cerevisiae strains, strain wild type, hits give low values 1.01
